Broadly, the inhibition is the drop in the measured response relative to a control, in per cent.

Structures are written as SMILES. Values joined by “and” are separate entries in the source; they are usually repeats but may differ in a detail not shown here. Equal values may be shown once. For some assays here: Measured potencies and affinities stand elsewhere. Active and inactive are the calls of the source.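 How the source made its calls, unless noted: active means thallium flux through the channel raised or lowered by more than 3 SD from vehicle-only wells, actives on both sides; inactive means the rest.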

Data on 5 compounds can be found in PubChem BioAssay.

Experiment [1] can be described thus: blockers of polyQ-driven CASP3 activation – cell-based (AID 1583). To be noted: polyglutamine-induced caspase-3 activation, cell assay; stronger effect = higher value;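 tested at 10 µM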.
A short description of experiment [2]: yeast 75Q aggregation reduction – 75Q-TubU reporter (AID 1593). To be noted: Yeast 75Q polyglutamine aggregation reporter.
Experiment [3] in a line: restoration of touch response, mutant HTT neurons – whole organism, C. elegans mechanosensory neurons, N-terminal huntingtin (AID 1599). The conditions noted are these: C. elegans polyQ-huntingtin mechanosensory neurons, stronger effect = higher value.
Experiment [4] can be described thus: blockers of cytochrome c efflux from mitochondria – biochemical, purified mitochondria (AID 1603).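 Further: mouse liver mitochondria challenged with calcium chloride; signal normalized to the plate average as 100%.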 The conditions noted are these: stronger effect = lower value.
Experiment [5] can be described thus: polyglutamine aggregate formation blockers (AID 1604). To be noted: polyglutamine-induced protein aggregation inhibition assay; stronger effect = higher value; tested at 2.5 µM.
Experiment [6] is described as follows: glutamate transport activators, MN-1 cells, MN-1 cell line (AID 1612).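 Further: tested at 1 µM final; 0% = mean of DMSO vehicle wells on each plate; positive means more glutamate uptake than control and negative means less.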 The conditions noted are these: MN-1 motor neuron cells, stronger effect = higher value.
Experiment [7] in a line: 75Q-TubH aggregate inhibition, S. cerevisiae, yeast (AID 1616). To be noted: S. cerevisiae 75Q-TubH polyglutamine aggregation suppression; stronger effect = higher value.
Experiment [8] in a line: compounds altering viability of human ES cells (AID 493140; call rule not given here;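 further: cells exposed to compounds for four days before counting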). The conditions noted are these: human embryonic stem cell survival screen; stronger effect = higher value.
Experiment [9] is described as follows: signal quenchers or enhancers, Cy5 substrate/SSB – biochemical, NIH Clinical Collection, E. coli SSB, artefact control for HCV NS3 helicase inhibitor project (AID 743268; call rule not given here). To be noted: Cy5-oligo bound E. coli SSB, fluorescence interference.
For experiment [10], the system named is Hepatitis C virus NS3 helicase. Briefly: blockers of NS3h binding to DNA – biochemical, fluorescence polarization, NIH Clinical Collection, primary screen (AID 743270; call rule not given here). To be noted: NS3 helicase binding to Cy5-dT15 DNA, stronger effect = higher value, concentration not given here. For orientation: Fluorescence polarisation rises when a labelled molecule tumbles more slowly, as on binding a larger partner.

The target in experiment [11] is Single-stranded DNA-binding protein (Escherichia coli (strain K12)) (UniProt P0AGE0). Briefly: SSB-ssDNA binding inhibitors – biochemical, fluorescence polarization, NIH Clinical Collection, counter-screen for HCV NS3 helicase inhibitor project (AID 743271; in the data active means inhibition above about 28%). The conditions noted are these: E. coli SSB-DNA binding, stronger effect = higher value, concentration not given here.
The nature of experiment [12]: compounds distorting NS3 helicase fluorescence signal – biochemical, NIH Clinical Collection, artefact control for HCV NS3 helicase inhibitor project (AID 743272; call rule not given here;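 further: HCV NS3 helicase with a Cy5 labelled single stranded DNA probe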). The conditions noted are these: fluorescence interference counterscreen, HCV NS3 helicase assay; stronger effect = lower value.
A short description of experiment [13]: galactose survival enhancers in mitochondrial complex I cybrids – cell-based, galactose medium, ATP luminescence, primary screen (AID 1645843;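 active means z-score of at least 1.8 in each of two replicates, scored against plate mean and spread of sample wells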;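 further: positive z means more ATP and so rescue of galactose-driven cybrid death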). To be noted: complex I mutant cybrid cells, 72 h, stronger effect = higher value.
The next experiment concerns R275C. Briefly: BK channel mutant inhibitors and activators – cell-based, U2OS BacMam, thallium flux, beta subunits, selectivity assay, profiling panel (AID 1259406).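 Further: initial slope of Thallos dye fluorescence rise after thallium is added; log ratio against the mean of 0.3% DMSO vehicle wells on the same plate.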 The conditions noted are these: U2OS BacMam BK variants, at 30 µM.
A further experiment relates to R275C/beta1. The experiment is described as above. The conditions noted are these: U2OS BacMam BK variants, at 30 µM.
In another experiment the test system is R275C/beta2Delta. Described as above. To be noted: U2OS BacMam BK variants, at 30 µM.
The test system of a further experiment is R275C/beta4. The experiment is described as above. To be noted: U2OS BacMam BK variants, at 30 µM.
A further experiment deals with R275C/Slo1WT/beta2. Described as above. The conditions noted are these: U2OS BacMam BK variants, at 30 µM.
Experiment [14] is described as follows: viability loss with induced miR-34 in A549 – imaging, A549 dox-inducible miR-34, nuclei and caspase counts, primary screen (AID 1347080;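 active means compounds whose cell count with miR-34 switched on is under 0.7 times the count with it off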). The conditions noted are these: A549 miR-34 inducible, Hoechst nuclei count, 48 h.
A short description of experiment [15]: growth inhibition, single agents and combos, ICB984, cell-based, cisplatin or BGB combos, synergistic combos for chromothripsis tumors (AID 1671451; call rule not given here;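 further: cells exposed for 96 hours before readout; 0% = vehicle DMSO and 100% = killing by high DMSO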). To be noted: ICB984 medulloblastoma cells, drug combinations, stronger effect = higher value.

On to `CCc1cc(C(N)=S)ccn1`, for which the results for the inhibition in experiment [1], in experiment [10] and in [11] were 13.5%, -4.09% (inactive) and -4.29% (inactive), respectively. In [2], this compound returned a score of 1.02. Moreover, in experiment [3], the rescue above control is -3.77. Besides, in experiment [4], the cytochrome c release ratio amounted to 1.06. In addition, the inhibition of aggregation in experiment [5] was 78.8%. Moreover, the glutamate uptake change in experiment [6] amounted to 15.8%. This compound also showed an aggregation suppression score in experiment [7] of 1.09. Moreover, the survival in [8] was 9.25 (inactive). Further, the fluorescence ratio is 1.03 (inactive) in experiment [9] and 1.01 (inactive) in experiment [12]. The z-score in experiment [13] was 0.725 (inactive). The log fold change Tl+ flux was 0.0202 (inactive) in the experiment with R275C; -0.00453 (inactive) in the experiment with R275C/beta1; -0.00222 (inactive) in the experiment with R275C/beta2Delta; 0.0412 (inactive) in the experiment on R275C/beta4; 0.00968 (inactive) with R275C/Slo1WT/beta2.

Regarding `NCCc1ccc(O)c(O)c1`, the figures for the inhibition in experiment [1], in experiment [10] and in experiment [11] were 12.5%, -5.91% (inactive) and -2% (inactive), respectively. For the same compound, the score in experiment [2] was determined as 1.44. Also, the rescue above control in experiment [3] is 0.54. The cytochrome c release ratio in experiment [4] amounted to 0.92. Moreover, in experiment [5], the inhibition of aggregation was determined as 81.4%. This compound also displayed a glutamate uptake change in [6] of 17.9%. In [7], the aggregation suppression score is 1.6. In addition, the fluorescence ratio in experiment [9] was 0.93 (inactive); in experiment [12], 0.96 (inactive). The z-score in experiment [13] is -1.03 (inactive) and -1.31 (inactive). Also, the log fold change Tl+ flux is 0.00996 (inactive) in the experiment on R275C; -0.0871 (inactive) in the experiment on R275C/beta1; 0.0238 (inactive) with R275C/beta2Delta; 0.0461 (inactive) with R275C/beta4; 0.00323 (inactive) in the experiment with R275C/Slo1WT/beta2.

Consider `CC(C)Cc1ccc(C(C)C(=O)O)cc1` (stereo not given), for which, in [1], the inhibition was -4.83%. Besides, the score in experiment [2] was determined as 0.01. The compound also came in with a rescue above control in experiment [3] of 11.4. Further, the cytochrome c release ratio in [4] was 0.94. Also, the inhibition of aggregation in experiment [5] came out at 47.1%. The compound also had a glutamate uptake change in experiment [6] of 16.3%. Further, the aggregation suppression score in [7] was -0.00282. In addition, the z-score in experiment [13] is 0.975 (inactive) and -0.01 (inactive) and 0.46 (inactive). The log fold change Tl+ flux in the experiment with R275C was 0.00709 (inactive); in the experiment on R275C/beta1, -0.00083 (inactive); with R275C/beta2Delta, -0.00841 (inactive); in the experiment with R275C/beta4, -0.0471 (inactive); in the experiment with R275C/Slo1WT/beta2, 0.0328 (inactive).

For the compound `COCCOC(=O)C1=C(C)NC(C)=C(C(=O)OC(C)C)C1c1cccc([N+](=O)[O-])c1` (stereo not given), the survival in experiment [8] was 3 (inactive). Also, the fluorescence ratio is 0.87 (inactive) in [9] and 0.92 (inactive) in experiment [12]. For the same compound, the inhibition in experiment [10] was 6.77% (inactive); in experiment [11], 15.3% (inactive). Moreover, the log fold change Tl+ flux was -0.000869 (inactive) in the experiment on R275C; -0.0169 (inactive) in the experiment on R275C/beta1; -0.0566 (inactive) in the experiment with R275C/beta2Delta; -0.0265 (inactive) with R275C/beta4; -0.0323 (inactive) in the experiment with R275C/Slo1WT/beta2.

Take `COc1c(N2CCNC(C)C2)c(F)cc2c(=O)c(C(=O)O)cn(C3CC3)c12` (stereo not given): the fluorescence ratio is 1.05 (inactive) in [9] and 1.01 (inactive) in experiment [12]. For the same compound, the inhibition in experiment [10] is -8.64% (inactive); in experiment [11], -6.58% (inactive); in experiment [15] (BGB IC20 combo, at 0.005 µM) it was 6.38% and 0.318%; in experiment [15] (BGB IC40 combo, at 0.005 µM), -11.2% and -13.7%; in [15] (BGB IC40 combo, at 0.05 µM), -11.7% and 20.2%; in experiment [15] (at 0.5 µM), -18.4% (inactive) and -24.4% (inactive). In addition, the inhibition in experiment [15] (cisplatin combo, at 0.05 µM) is -15.7% and 18%; in experiment [15] (cisplatin combo, at 0.5 µM), -12.4% and -7.73%; in experiment [15] (cisplatin combo, at 5 µM) it was -26.5% and -51.5%; in experiment [15] (measured here: 5 uM single agent, at 5 µM) it was -2.69% and -3.52%. Also, the fold change in experiment [14] (stronger effect = lower value, cell number ratio, induced over uninduced) was 0.968 (inactive) and 0.875 (inactive); in experiment [14] (measured here: relative caspase fold change +Dox/-Dox), 1.74 and 1.47 and 1.16. Besides, the cell count in [14] (measured here: total cells with miR-34 induction, stronger effect = lower value) was 10600 and 11400 and 9660; in experiment [14] (measured here: total cells without miR-34 induction), 10900 and 13100 and 11000. Besides, the z-score in experiment [13] is 0.695 (inactive) and -0.01 (inactive). In addition, the log fold change Tl+ flux in the experiment with R275C was -0.0278 (inactive); with R275C/beta1, 0.0168 (inactive); in the experiment on R275C/beta2Delta, 0.00178 (inactive); in the experiment with R275C/beta4, -0.00176 (inactive); in the experiment with R275C/Slo1WT/beta2, 0.05 (inactive).
